Each structure is given as a SMILES string. The list shows a part of the results. Activity calls are given as the source filed them. The rule behind the calls is not given here.

This assay can be described thus: cytotoxicity in HepG2 cells, dose response, cytotoxicity control, cell-based, plate reader, cherry-pick, two tests (AID 651898). To be noted: max activity: at 12 µM, test 1 unless noted; series mostly up to 26 µM; activity change, negative = cytotoxicity: at the top concentration.
As to `Cc1nc(=O)c(-c2ccccc2)c(C)n1-c1ccc(Br)cc1`, the max activity was 19% (inactive). As to `CC(=O)CSc1nnc(CSc2ncccn2)n1C1CCCCC1`, the max activity is 18.7% [at 1.6 µM, test 1] (inactive).

Consider `O=C(CSc1n[nH]c(-c2cccnc2)n1)Nc1ccnc2ccccc12`, for which the max activity is 8.04% (inactive). Take `CS(=O)(=O)N1[C@H](C(=O)NCc2ccncc2)[C@@H](CO)[C@@H]2Cn3c(ccc(C4=CCCCC4)c3=O)[C@@H]21`: the max activity is -13.1% [measured here: replicate test 2 max activity, at 3 µM, test 2] and the “activity change, negative = cytotoxicity” value is -12.1% (inactive).

With `CC1(C)CC(=O)C=C(c2ccc3ncccc3c2)C1`, the max activity is -17% (inactive).

`Cn1c(=O)c2c(nc(OCc3cccnc3)n2Cc2ccccc2)n(C)c1=O`: the max activity is -11.3% [at 26 µM, test 1] (inactive).

For the compound `COc1cc(-c2n[nH]c(=S)n2Cc2ccccc2)cc(OC)c1OC`, the max activity was -15.9% (inactive). Take `O=C(c1ccncc1)N1CC[C@@H]2[C@H]1c1cc(Br)ccc1N[C@@H]2CO`: the “activity change, negative = cytotoxicity” value is 2.06% (inactive) and the max activity is -16.4% [measured here: replicate test 2 max activity, at 0.8 µM, test 2]. Consider `O=c1[nH]c(N2CCN(Cc3ccc4c(c3)OCO4)CC2)nc2c1CCCC2`, for which the max activity is -9.65% [at 0.38 µM, test 1] (inactive). The same measure, in the same setting: to `CC(=O)O[C@]1(C(C)=O)CC[C@H]2[C@@H]3C=C(C)C4=CC(=O)CC[C@]4(C)[C@H]3CC[C@@]21C` belongs 5.11% [at 1.6 µM, test 1] (inactive); to `C=C(C)CSc1nc(N)c2c3c(sc2n1)CCC3`, -7.76% [at 1.6 µM, test 1] (inactive); to `Cc1ccc(Cc2c(C)nc3nc(SCC(=O)NCCN4CCOCC4)nn3c2C)cc1`, -6.95% [at 0.38 µM, test 1] (inactive). Still for that read-out and setting: to `Cc1c2cnn(CC(=O)NCc3ccccn3)c(=O)c2c(C)n1Cc1ccc(Cl)cc1` belongs 24.2% [at 26 µM, test 1] (inactive); to `Cc1nc2nc(SCC(=O)NCc3ccco3)nn2c(C)c1Cc1ccccc1`, 6.48% [at 0.195 µM, test 1] (inactive).

On to `CN1c2ccc(-c3ccccc3)cc2[C@H]2[C@H](CCN2C(=O)Cc2ccccn2)[C@H]1CO`, for which the max activity was 20.8% [measured here: replicate test 2 max activity, at 23.5 µM, test 2] and the “activity change, negative = cytotoxicity” value was 20.8% [at 23.5 µM] (inactive). As for `CCCOc1ccc2c3c(c(=O)oc2c1OCCC)CCC3`, the max activity was 27.7% [at 26 µM, test 1] (inactive).

Consider `COCCNC(=O)C[C@H]1CC[C@@H]2[C@H](COc3ccc(NC(=O)Nc4cccc(F)c4)cc3C(=O)N2C)O1`, for which the “activity change, negative = cytotoxicity” value was 9.7% [at 23.5 µM] (inactive) and the max activity was 9.85% [measured here: replicate test 2 max activity, at 3 µM, test 2].

With `Cc1c(OC(C)C(=O)NCC2CCC(C(=O)O)CC2)ccc2c1oc(=O)c1ccccc12` (stereo not given), the max activity was 38.2% (inactive). Still for that read-out and setting: to `C=CCn1c(SCc2c(C(=O)OC)sc(N)c2C(=O)OC)nnc1-c1ccc(Cl)cc1` belongs -11.6% [at 1.6 µM, test 1] (inactive). On to `CCC(CO)Oc1cc(NC(=O)c2cccc(F)c2)c2ncn(C(C)C)c2c1` (stereo not given), for which the max activity was 10.6% [measured here: replicate test 2 max activity, at 0.195 µM, test 2] and the “activity change, negative = cytotoxicity” value is -8.3% (inactive).

The values above are taken from PubChem BioAssay AID651898 (Broad Institute, 2012).
